In the library only some 2.7% were active in any assay of this set; here they are far more common.
IP6K1 inhibitor: Primary qHTS assay for small molecule inhibitors of Inositol hexaphosphate kinase 1 (IP6K1); IP6K1 kinase, ADP-Glo luminescence, 2 h; active compounds read low; AID 1645851, 2021; Inositol hexakisphosphate kinase 1 (Homo sapiens), Q92551; 140,000 tested, 0.81% active; activity change, % (series mostly up to about 58 µM); in the data active = activity change below about -25%; also: % is scaled to controls: 0 for no effect and ±100 for the full control effect
Target sequence (Q92551 whole entry, looked up): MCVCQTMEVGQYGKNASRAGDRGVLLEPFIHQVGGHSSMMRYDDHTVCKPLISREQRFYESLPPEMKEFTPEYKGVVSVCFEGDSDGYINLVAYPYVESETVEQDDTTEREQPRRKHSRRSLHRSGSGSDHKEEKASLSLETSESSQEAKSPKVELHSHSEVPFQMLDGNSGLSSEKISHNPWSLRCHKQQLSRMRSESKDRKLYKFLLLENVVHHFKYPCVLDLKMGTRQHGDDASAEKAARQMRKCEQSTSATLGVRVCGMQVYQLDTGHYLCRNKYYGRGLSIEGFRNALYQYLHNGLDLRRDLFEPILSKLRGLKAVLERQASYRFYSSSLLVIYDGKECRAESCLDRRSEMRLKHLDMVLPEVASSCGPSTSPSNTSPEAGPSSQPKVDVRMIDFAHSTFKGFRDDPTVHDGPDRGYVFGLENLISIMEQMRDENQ
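ADP-Glo luminescence measures ADP made by human IP6K1 during a 2 h RT reaction with ATP/IP6 (mix at 1.3 mM/130 uM); top library doses 57.5 and 19.1 uM final.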
KDM5B inh: Primary screen for KDM5B Histone Demethylases FDH-coupled qHTS. AID 1347165, 2019. 220,000 tested, 2.6% active. KDM5B demethylase, FDH-coupled NADH fluorescence (FDH is formaldehyde dehydrogenase). Potency, µM (top dose mostly 57.7 µM), hits mostly inhibitors. Lysine-specific demethylase 5B (Homo sapiens), Q9UGL1; active = well fitted inhibition curve with a large enough effect; inconclusive = small, poorly fitted or top-dose-only effect; inactive = no such curve, though single readings can be large or run the other way; also: potency is read from the fitted curve at half-maximal effect; 0% is about no effect; nearly all actives have a fitted effect of over 70% in size
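qHTS format, multiple compound concentrations. Buffer 50 mM HEPES pH 7.5/0.01% Tween-20; 200 nM KDM5BΔAP final; 10 min compound preincubation; substrate-mix levels 12.5 µM peptide, 25 µM α-KG, 0.25 mM NAD⁺; 30 min RT; ΔRFU.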
* = called active by the depositor; i = inactive; ? = inconclusive; . = no result shown.

SMILES	IP6K1 inhibitor	KDM5B inh
CCCCCc1ccc(-c2ccc(CCC)cc2)nc1	.	i
CCC(C)(C)NC(=O)c1cc2cc(Br)ccc2oc1=O	.	i
Cc1ccc(-c2noc(CCCC(=O)N3CCc4nc5cc[nH]n5c(=O)c4C3)n2)cc1	10	?
Cn1ncc2c(C(=O)NC3CCCCCC3)cc(-c3ccccc3C(F)(F)F)nc21	8	.
Cc1oc(-c2cccs2)nc1CN1CCNC(=O)C1	.	i
CC(=O)Nc1ccc(CN2CCC[C@H]2c2nc(-c3ccnc(NS(C)(=O)=O)c3)no2)cc1	12	?
Cc1ccc(C2Cn3nnc(-c4noc(-c5ccc(N(C)C)cc5)n4)c3CO2)cc1 (stereo not given)	8	?
Cc1cc(C)n(CC(=O)N[C@@H]2CN(Cc3ccccc3)C[C@H]2CN(C)C)c(=O)n1	-3	8.9µM*
COc1ccc(-c2cc3nc4c(c(=O)n3[nH]2)CN(C(=O)c2cc(CN3CCOCC3)on2)CC4)cc1	5	8.9µM*
CCc1nc(N2CCOCC2)ncc1C(=O)O	-21	25µM*
OCC1CN(C2CCC2)CC12CCN(Cc1ccc(F)cc1)CC2 (stereo not given)	6	?
O=[S+]([O-])(NC1CCN(c2nc3ncccc3o2)CC1)c1cccs1	-2	22µM*
O=C(Nc1noc2ccccc12)c1cccc(F)c1	1	?
Cc1ccc([S+](=O)([O-])c2nnn3c2nc(NCc2ccncc2)c2ccccc23)cc1	-2	?
CCCN(CCC)C(=O)Cc1c(C)[nH]c2ccc(C)cc12	.	i
COCC(=O)N1C[C@H](NC(=O)C(=O)c2cccn2C)[C@@H](C2CC2)C1	1	i
CN(C)Cc1nnc(C2CCCN(C(=O)c3cccc(N(C)C)c3)C2)n1C (stereo not given)	-7	i
COc1ccc(Nc2ccnc(N3CCC(NC(=O)c4ccccc4Cl)CC3)n2)cc1	9	.
O=C(NC1CCN(c2cc(-c3cccs3)[nH]n2)C1)c1ccccc1Br (stereo not given)	-3	25µM*
CN(C)C[C@@H]1CN(c2ncccn2)C[C@H]1NC(=O)c1cccc(Cl)c1	3	28µM*
O=C(N[C@@H]1CN(c2ncccn2)C[C@H]1CO)c1cccc(Cl)c1	6	?
CN(C)c1cccc(C(=O)NC2CCN(c3cc(-c4ccc(Cl)cc4)[nH]n3)CC2)c1	16	32µM*
COc1ccc(NC(=O)CCS(=O)(=O)c2nc(-c3cccs3)cc(C(F)(F)F)n2)cc1	1	i
COc1ccc(CN(C)C(=O)NCc2nc(C)cs2)cc1	.	i
O=C([C@H]1CCC[C@@H](O)C1)N1CCN(c2ccc3nccn3n2)CC1	18	28µM*
SMILES	IP6K1 inhibitor	KDM5B inh
Cc1ccc(C)c(C(NC(=O)c2ccccc2)c2cccnc2)c1 (stereo not given)	.	i
O=C(C1CCN([S+](=O)([O-])c2cccc(C(F)(F)F)c2)CC1)N1CCC(N2Cc3cccn3C2=O)CC1	-2	.
CN(C)C[C@@H]1CN(Cc2cccnc2)C[C@H]1NC(=O)c1cc2ccccc2[nH]1	4	28µM*
Cc1ccc(C)c(OCC(=O)Nc2ccc(Br)cc2C(=O)O)c1	.	i
CN1CCN(c2cc(=O)c3ccnc(NCc4ccccc4)c3o2)CC1	-15	40µM*
O=C(Nc1ccccc1)c1nc2c(o1)CCN(Cc1ccc(O)cc1)CC2	17	i
O=C(NCc1cccnc1)c1nc(-c2ccc(F)cc2)c2cnccn12	0	28µM*
Cc1ccc(NS(=O)(=O)c2ccc3[nH]c4c(c3c2)CCCCCC4)cc1Cl	6	?
COc1cccc(CC(=O)NCc2nnc3ccc(-c4ccc(C)c(C)c4)nn23)c1	0	?
Cc1nc(N2CCCCCC2)ncc1C(=O)O	-7	?
COC(=O)CNC(=O)COC(=O)c1ccc2ccccc2n1	.	i
COC[C@@H]1CN(C(=O)c2cccc3[nH]ccc23)C[C@H]1c1nc(C)no1	-6	20µM*
Cc1ccc(Cl)c(OCn2ccc(C(=O)N3CCN(Cc4ccccc4F)CC3)n2)c1	.	i
Cc1ccc(NC(NC(=O)c2ccc(Br)cc2)C(Cl)(Cl)Cl)cc1 (stereo not given)	.	i
Cc1nc2ccc(C(=O)OC(C)C(=O)NC(N)=O)cc2nc1C (stereo not given)	.	i
Cc1ccc(C)c(NCc2cc3cccc(C)c3[nH]c2=O)c1	.	i
Cc1ccc(-c2ccc3nnc(CNC(=O)COc4ccccc4)n3n2)cc1	-4	35µM*
O=C(C1CC1)N1CCCC(c2nn(-c3ccccn3)c(=O)[nH]2)C1 (stereo not given)	-2	.
COCCNc1nc2c(S(=O)(=O)c3ccc(C(C)C)cc3)nnn2c2ccccc12	15	?
COc1ccc(C(CNC(=O)CN2CCN(C(=O)C3CC3)CC2)c2c[nH]c3ccccc23)cc1 (stereo not given)	.	i

Screens as filed in PubChem BioAssay.
